Hits are enriched below; roughly 5.2% of the tested compounds scored in any of these assays.
TrxR1 substrate: rat thioredoxin reductase 1 substrate activity; O89049; purified TrxR1 substrate turnover, NADPH consumption readout; Potency, µM (top dose mostly 114 µM); 0.01% of 390,000 active; AID 588456; further: nearly all actives have a fitted effect of over 50% in size
Target sequence (O89049 whole entry, looked up): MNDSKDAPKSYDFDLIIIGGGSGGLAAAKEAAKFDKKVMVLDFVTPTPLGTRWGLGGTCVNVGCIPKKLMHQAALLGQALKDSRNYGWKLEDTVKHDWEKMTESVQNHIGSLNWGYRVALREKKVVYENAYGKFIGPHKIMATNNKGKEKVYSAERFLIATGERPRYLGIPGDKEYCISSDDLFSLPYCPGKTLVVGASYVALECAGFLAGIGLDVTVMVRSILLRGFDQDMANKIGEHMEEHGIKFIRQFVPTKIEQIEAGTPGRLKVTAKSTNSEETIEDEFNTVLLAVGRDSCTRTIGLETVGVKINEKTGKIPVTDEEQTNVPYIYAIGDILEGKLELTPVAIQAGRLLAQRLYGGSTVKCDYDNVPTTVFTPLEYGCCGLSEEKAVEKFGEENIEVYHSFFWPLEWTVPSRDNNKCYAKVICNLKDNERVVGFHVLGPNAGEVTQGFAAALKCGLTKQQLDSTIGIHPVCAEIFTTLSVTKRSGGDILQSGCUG
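Rat TrxR1, dispensed at 90 nM, was prereduced with 400 uM NADPH (final) for 5 min at ~22 deg C, then incubated with compound 15 min before 400 uM selenite. A first-read NADPH fluorescence drop versus no-compound background flagged substrates.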
VDR inh: inhibitors of human vitamin D receptor | 0.93% of 400,000 active | P11473 | Potency, µM, usual class: inhibitors | VDR-SRC2-3 peptide fluorescence polarization, 2 h
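Fluorescence polarization assay of small-molecule disruption of VDR binding to coregulator peptide SRC2-3. Compounds and controls pin-transferred, then read after 2 h incubation at ambient room temperature.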
mIDH1 inhibitor: blocks human mutant IDH1 R132H enzyme; IDH1-R132H enzyme, NADPH consumption, diaphorase/resazurin fluorescence; Potency, µM (top dose mostly 76.6 µM), actives largely listed as inhibitors; 0.093% of 390,000 active; further: nearly all actives have a fitted effect of over 65% in size
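IDH1-R132H (0.5 ug/mL dispensed) in pH 7.5 Tris buffer was preincubated 30 min with compound, then given a substrate mix of 0.016 mM NADPH and 2 mM alpha-KG for 80 min at room temperature; remaining NADPH was read by diaphorase/resazurin fluorescence.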
Sfp PPTase inh: Sfp phosphopantetheinyl transferase inhibition; Q9F4F7; Biochemical Sfp PPTase activity, qHTS; Potency, µM, most hits filed as inhibitors; 3.5% of 310,000 active; AID 1490;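 further: the enzyme is Sfp with the accession as filed and its product quenches rhodamine fluorescence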
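Compounds were incubated with enzyme (final 15 nM) for 15 min at room temperature before substrate addition started the reaction. Fluorescence at 525 nm excitation, 598 nm emission was recorded immediately and after 30 minutes.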
TrxR1 inh: rat TrxR1 inhibition; recombinant rTrxR1, NADPH fluorescence consumption, selenite substrate; 1% of 390,000 active; Potency, µM (highest dose often 114 µM), hits mostly inhibitors; further: nearly all actives have a fitted effect of over 65% in size
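Rat TrxR1 (90 nM in the dispensed reagent) was pre-reduced with 400 uM NADPH for 5 min at room temperature, then incubated with compound for 15 min. After 400 uM selenite was added, NADPH fluorescence (Ex 340/Em 450 nm) was followed for 8 min.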
PLK1 PBD block: PLK1 (human) polo-box domain binding inhibition. Potency, µM, usual class: inhibitors. P53350. Plk1 PBD binding of FITC phosphopeptide, fluorescence polarization. 2.8% of 360,000 active; further: series mostly up to about 57 µM; nearly all actives have a fitted effect of over 65% in size
A number is an active result; - = inactive; ? = inconclusive; . = no result given; ! = a repeat was not active; [ ] = another dose, or the depositor's remark. The call rests on the fitted dose curve; in most records, active means well fitted curve in the direction sought with a large enough effect; inconclusive means small, poorly fitted or top-dose-only effect, or another doubt; inactive means no such curve, though single readings can be large; an effect the other way counts as inactive or inconclusive.

SMILES	TrxR1 substrate	VDR inh	mIDH1 inhibitor	Sfp PPTase inh	TrxR1 inh	PLK1 PBD block
CNC(=S)N/N=C(\C)c1ccc(N2CCOCC2)cc1	-	-	-	50µM	?	?
COC(=O)c1c(-c2ccccc2)csc1N	-	-	-	?	-	11µM
COc1ccc(-c2cc3nnc(-c4ccccc4)nc3s2)cc1	-	-	-	40µM	-	-
CCSc1ncc(Cl)c(C(=O)N(Cc2ccccc2)Cc2ccco2)n1	-	-	.	.	-	.
COc1cc2nc(N3CCCN(C)CC3)nc(NC3CCN(C)C3)c2cc1OC (stereo not drawn)	-	.	.	.	-	.
NS(=O)(=O)c1ccc(CCNCc2cc(Br)ccc2OCc2ccccc2)cc1	-	-	-	-	-	-
COc1ccc(NC(=O)CSc2nnc(C3CC3)n2C)cc1	-	28µM	-	-	-	24µM
CC1(C(=O)NS(=O)(=O)c2ccc(Cl)cc2)CCN1C(=O)c1cccc(F)c1 (stereo not drawn)	.	.	.	.	.	-
Cc1ccc2cccc(NC(=O)c3ccc(-c4ccc(Br)cc4)o3)c2n1	-	-	-	.	-	.
Cn1ccc2c([N+](=O)[O-])cccc2c1=O	-	-	-	-	-	29.9µM
COc1ccc(NC(=O)Nc2nnc([C@@H]3C[C@H](O)[C@@H](CO)O3)s2)cc1	.	.	.	.	.	-
Cc1cc(NC(=O)c2ccc(F)cc2)no1	-	-	-	-	-	-
O=C(NNC(=S)NC(=O)c1ccccc1[N+](=O)[O-])c1ccccc1	-	-	-	-	-	-
Cc1ccc(N(C(C)C(=O)Nc2cccc(N(C)S(C)(=O)=O)c2)S(C)(=O)=O)cc1 (stereo not drawn)	-	-	-	-	-	-
CCN(CC)CCC(=O)N1c2ccccc2Sc2ccc(Cl)cc21	-	50.1µM!	-	-	-	-
COc1cccc(C2=NN(C(=O)c3cccs3)C(O)(C(F)(F)F)C2)c1 (stereo not drawn)	-	-	-	44.7µM	-	?
Cc1ccccc1OCC(=O)NCC(=O)OCC(=O)c1ccc(Br)cc1	-	-	.	.	-[0.0914 µM]	.
Cc1ccc(NC(=O)/C=C\C(=O)NCC(=O)O)cc1C	-	-	-	-	44.7µM	-
S=c1nc2[nH]c3ccccc3c2n[nH]1	-	?	-	.	-	3.77µM
O=C(CNC(=O)C(c1ccccc1)c1ccccc1)OCC(=O)c1cccc2ccccc12	-[0.0914 µM]	-	.	.	-	.
O=C1CS/C(=N/N=C\c2ccn[nH]2)N1	-	-	-	56µM	-	-
CCC(=O)N1CCc2cc(Br)cc(S(=O)(=O)N3CCCC(C(=O)Nc4cc(C)ccc4OC)C3)c21 (stereo not drawn)	-	-	-	.	89µM	.
O=C(c1c(O)cc(O)cc1O)C1c2c(cc(O)c3c2O[C@H](c2ccc(O)cc2)[C@@H](O)C3)OC1c1ccc(O)cc1 (stereo partly drawn)	-	?	-	.	?	-
CC(C)CN(C(=O)COC(=O)c1ccc(Br)o1)c1c(N)n(Cc2ccccc2)c(=O)[nH]c1=O	-	-	-	.	-	-
CCC[C@@H]1NC(=O)[C@@H](NC(C)=O)CSSC[C@@H](C(N)=O)NC(=O)CNC(=O)[C@H](Cc2c[nH]c3ccccc23)NC(=O)[C@H](CCCN=C(N)N)NC(=O)[C@H](Cc2ccc3ccccc3c2)NC(=O)[C@H](Cc2cnc[nH]2)NC(=O)[C@H](CCCN=C(N)N)NC1=O	.	-	.	-	.	.
SMILES	TrxR1 substrate	VDR inh	mIDH1 inhibitor	Sfp PPTase inh	TrxR1 inh	PLK1 PBD block
Cc1ccc(/C=N/Nc2ccnc3cc(Cl)ccc23)c(C)c1	-	-	-	44.7µM	-	26.7µM
CCNC(=O)Nc1ccc2c(c1)c(=O)n(C)n2CC=C(C)C	.	.	.	.	.	-
CCOc1cc(C2c3c(oc4ccccc4c3=O)C(=O)N2Cc2ccccc2Cl)ccc1O (stereo not drawn)	-	-	-	.	-	.
COc1ccc(C(=O)Oc2c(OC)cc(C(=S)N3CCOCC3)cc2OC)cc1	-	-	-	-	-	-
O=C(NC(=S)Nc1cccnc1)c1ccccc1	-	-	-	79.4µM	-	-
Cc1cccc(N=C2NC(=O)S/C2=C\c2ccco2)c1	-	-	-	56µM	?	-
Cc1csc(N2CCN(c3cc4nc(-c5ccncc5)[nH]c4cc3Cl)CC2)n1	-	-	-	79µM	-	-
CC(=O)N(c1ccc2oc(=O)sc2c1)S(=O)(=O)c1cccs1	-	89µM	-	11µM	-	?
COCCNC(=O)C1(CC(C)C)C=CCN1C(C)=O (stereo not drawn)	.	.	.	-	.	.
CN1C2CCC1/C(=C\c1ccc(F)cc1)C(=O)/C2=C/c1ccc(F)cc1	-	?	-	-	-	-
Cc1ccc(C2CC2c2n[nH]c(=S)n2-c2cccc(C)c2)cc1 (stereo not drawn)	-	-	-	-	-	24µM
CNc1ccc(S(=O)(=O)NCC(=O)NCCCc2ccccc2)cc1[N+](=O)[O-]	-	?	-	-	-	5.97µM
Cc1cc(C)c(C)c(S(=O)(=O)N2CCNC(=O)C2)c1C	.	.	-	.	.	-
c1ccc(-c2cn3nc(-c4ccccc4)c(-c4ccccc4)nc3n2)cc1	-	-	-	-	-	26.7µM
COc1cccc2sc(NNC(=O)C3COc4ccccc4O3)nc12 (stereo not drawn)	-	-	-	79µM	-	-
Cc1ccc(C(=O)NC(=S)Nc2ccc(S(=O)(=O)N3CCN(C)CC3)cc2)cc1	-	-	-	?	50µM	?
c1ccc(-c2cnc(CSc3ncnc4sccc34)o2)cc1	-	-	-	50.1µM	?	?
COc1ccc(C(c2nnnn2CC2CCCO2)N2CCN(c3ccc(F)cc3)CC2)cc1 (stereo not drawn)	-	-	-	-	-	23.8µM
Oc1cc2c(c(Cl)c1O)CCNCC2c1ccccc1 (stereo not drawn)	-	?	-	50µM	-	-
COc1ccc(CC(=O)NCC(c2cccs2)S(=O)(=O)c2ccc(C)cc2)cc1 (stereo not drawn)	-	-	-	.	-	.
CC(C)[C@@H](CC(=O)N[C@@H]1CCNC[C@H]1C(=O)N[C@H](CC(=O)N[C@@H](CCC(=O)O)CC(=O)O)Cc1ccccc1)NC(=O)C[C@H](CO)NC(=O)[C@@H]1CCCC[C@H]1N	.	-	.	-	.	.
OCCN1CCN(C(c2cccs2)c2ccc3cccnc3c2O)CC1 (stereo not drawn)	.	.	.	16µM	.	.
CC1(c2ccc([N+](=O)[O-])cc2)Nc2ccccc2S1 (stereo not drawn)	-	?	-	50.1µM	-	6.7µM
Cc1cccc(N2CCN(C(=O)COc3ccc4c(C)cc(=O)oc4c3C)CC2)c1C	-	-	-	-	-	-

Screening results: PubChem, National Center for Advancing Translational Sciences (NCATS)
